In the library only some 1.8% were active in any assay of this set; here they are far more common.
NRP1-CendR mod: alters CendR peptide binding to human NRP-1; O14786; FAM-RPARPAR peptide binding to NRP-1, fluorescence polarization; inhibition, % at 25 µM; 360,000 tested, 0.85% active;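 active means inhibition or corrected inhibition above about 18%, plus a signal ratio from 0.5 to 1.5, limit read from the data, passing the limit was not always enough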
iPSC survival up: increases survival of single human iPS cells | hiPSC single-cell survival, ATPlite luminescence; 100% = ROCK inhibitor wells, 0% = DMSO | survival enhancement, % at 20 µM | 360,000 tested, 0.044% active; in the data active means survival enhancement above about 18%;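 further: cells exposed to compounds for 16 hours before the ATP read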
GSIS activator: primary screen for activators of insulin secretion dependent on glucose, INS-1E cells, GLuc reporter luminescence. 370,000 tested, 0.61% active. activation, % at 16.6 µM. INS-1E GLuc reporter insulin secretion, 2-3 h;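 active means lowest replicate activation of at least 40%, so every replicate reaches that level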;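 further: 0% = median of neutral control wells and 100% = median of IBMX positive control wells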
ABCB6 inh MLPCN: blocks the human ABCB6 transporter | K562-ABCB6 porphyrin accumulation, flow cytometry, 1 h; active compounds read low | Q9NP58 | 360,000 tested, 0.19% active | fluorescence ratio to DMSO, % at 10 µM;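 active means fluorescence ratio to DMSO below 75%, the collection mean minus 3 SD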;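 further: signal is porphyrin accumulated inside mitochondria; 100% equals median channel fluorescence of DMSO control wells; lower ratio means ABCB6 inhibition with less porphyrin fluorescence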
Target sequence (Q9NP58 whole entry, looked up): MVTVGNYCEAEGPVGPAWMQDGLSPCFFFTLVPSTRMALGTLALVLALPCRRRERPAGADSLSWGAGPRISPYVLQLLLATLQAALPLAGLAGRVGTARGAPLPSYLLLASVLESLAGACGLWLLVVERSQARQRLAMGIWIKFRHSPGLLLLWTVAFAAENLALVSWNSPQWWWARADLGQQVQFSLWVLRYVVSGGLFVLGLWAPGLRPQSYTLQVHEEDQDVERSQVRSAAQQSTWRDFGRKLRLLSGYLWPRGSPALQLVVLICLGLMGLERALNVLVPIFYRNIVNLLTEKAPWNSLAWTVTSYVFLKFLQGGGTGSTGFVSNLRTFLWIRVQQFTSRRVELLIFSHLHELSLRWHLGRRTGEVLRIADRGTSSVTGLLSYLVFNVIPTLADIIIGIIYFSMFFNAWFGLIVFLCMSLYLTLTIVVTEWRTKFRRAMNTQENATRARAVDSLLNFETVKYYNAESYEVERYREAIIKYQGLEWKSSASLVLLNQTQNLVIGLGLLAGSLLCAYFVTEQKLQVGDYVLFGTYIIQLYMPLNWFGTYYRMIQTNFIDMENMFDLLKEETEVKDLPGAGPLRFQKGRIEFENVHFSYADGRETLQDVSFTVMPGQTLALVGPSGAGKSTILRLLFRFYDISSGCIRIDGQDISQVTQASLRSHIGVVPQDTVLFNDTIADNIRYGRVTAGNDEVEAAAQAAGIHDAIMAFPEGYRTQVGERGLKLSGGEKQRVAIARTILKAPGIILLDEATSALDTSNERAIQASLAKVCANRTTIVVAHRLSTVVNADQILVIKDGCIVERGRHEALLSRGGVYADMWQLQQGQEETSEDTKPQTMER
ARNT-TACC3 inh: disruptors of human ARNT/TACC3 interaction | AlphaScreen His-ARNT PAS-B/GST-TACC3 binding, luminescence; TACC3 fragment carries E629A point mutation | inhibition, % at 9.99 µM | 390,000 tested, 0.66% active | Q9Y6A5;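 active means mean inhibition of replicates at least 50% and at least half of replicates each reaching 50%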;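 further: 0% = complete ARNT plus TACC3 wells and 100% = ARNT alone without TACC3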
* marks the source's active call; other numbers are inactive results; / = not tested or not shown; + = active, no number.

SMILES	NRP1-CendR mod	iPSC survival up	GSIS activator	ABCB6 inh MLPCN	ARNT-TACC3 inh
CC(C)NC(=O)N(C)C[C@H]1OCCCC[C@H](C)Oc2ccc(NC(=O)c3ccccc3)cc2C(=O)N([C@@H](C)CO)C[C@H]1C	/	/	0	/	-9
C/C(=N\Nc1ccc2nncn2n1)c1ccccn1	-6	-1	13	91	/
CCCS(=O)(=O)c1nc(S(=O)(=O)c2ccc(C)cc2)c(N2CCCC2)s1	19*	-1	/	94	/
COc1ccc(C(=O)Nc2ccc3c(c2)C(=O)c2ccccc2C3=O)cc1OC	14	-1	62*	103	0
CC(C)Cn1c(O)c(/C=C2\C=NN=C2c2ccccc2)sc1=S	7	-2	83*	87	7
C[C@H](CO)N1C[C@H](C)[C@@H](CN(C)C(=O)c2ccncc2)Oc2ncc(-c3ccc(F)cc3)cc2C1=O	/	/	10	/	/
O=S(=O)(N[C@@H]1CC[C@@H](CCn2cc(C3(O)CCCC3)nn2)O[C@@H]1CO)c1ccccc1	/	/	-3	/	-5
CCOC(=O)CN(Cc1sccc1C)C(=O)Nc1ccc(OC)cc1OC	0	-2	42*	102	-10
COC(=O)C(N)Cc1ccc(O)c(O)c1 (stereo not given)	8	0	/	103	-5
N/C(=N\OC(=O)c1ccccc1Br)c1cccc([N+](=O)[O-])c1	3	-1	41*	96	-1
CNC(=S)N/N=C/c1cc(Br)cc(Br)c1O	-4	-1	-2	89	48*
CCOC(=O)c1sc2nc(-c3ccccc3)ccc2c1N	-12	-4	76*	99	-3
COc1ccc(NC(=O)N(C)C[C@H]2Oc3c(NC(=O)CCCCCC(=O)Nc4ccccc4N)cccc3C(=O)N([C@@H](C)CO)C[C@H]2C)cc1	/	/	-2	/	/
Cc1cccc(-c2ccc([C@@H]3[C@H](CO)N4CCCCN(S(=O)(=O)c5cccs5)C[C@@H]34)cc2)c1	/	/	-20	/	-2
C[C@H]1CN([C@@H](C)CO)C(=O)c2ccccc2-c2ccccc2CO[C@@H]1CN(C)S(=O)(=O)c1ccccc1	/	/	-10	/	/
COc1ccc(C(=O)Nc2ccc(Cl)cc2C(=O)N2CCCC(C)C2)cc1 (stereo not given)	24*	3	/	105	4
COc1ccc(-c2cc(C(F)(F)F)nc(SCC(=O)Nc3cc(C)on3)n2)cc1OC	39*	5	/	85	21
COCC(=O)N1C[C@@H](C)[C@H](OC)CN(C)C(=O)c2ccc(NS(C)(=O)=O)cc2OC[C@H]1C	/	/	24	/	1
C/C=C/c1ccc2c(c1)O[C@H](CN(C)C(=O)NC1CCCCC1)[C@@H](C)CN([C@@H](C)CO)S2(=O)=O	/	/	-12	/	2
COCc1cn(CC[C@@H]2CC[C@H](NC(=O)c3ccncc3)[C@@H](CO)O2)nn1	/	/	4	/	-12
COc1cc2c(c(OC)c1OC)C(=O)C(=Cc1ccccc1)O2	26*	-2	10	99	-4
CO[C@H]1CN(C)C(=O)c2cc(NC(=O)C3CC3)ccc2OC[C@H](C)N(C(=O)c2ccccc2F)C[C@@H]1C	/	/	-4	/	/
CCn1nc([N+](=O)[O-])c(C(C#N)c2nc3cc(C(F)(F)F)ccc3s2)c(Cl)c1=O (stereo not given)	26*	2	-35	170	28
CCOC(=O)c1c(NC(=O)c2c(C)noc2C)sc2c1CCCCC2	35*	4	/	103	-30
O=C(COc1ccccc1Br)NCc1ccccn1	1	-1	-7	102	-42
SMILES	NRP1-CendR mod	iPSC survival up	GSIS activator	ABCB6 inh MLPCN	ARNT-TACC3 inh
CCOc1ccc(C2CC(c3ccc(CC)cc3)n3nc(N)nc3N2)cc1 (stereo not given)	44*	0	1	99	4
O=C(Nc1ccc2c(c1)[C@H]1C[C@H](CC(=O)N3CCc4ccccc4C3)O[C@H](CO)[C@H]1O2)NC1CCCC1	/	/	-31	/	-9
COc1ccc(-c2nc(-c3cccnc3)no2)cc1OC	18	0	58*	98	5
COc1ccc(S(=O)(=O)Nc2ccc3c(c2)C(=O)N([C@H](C)CO)C[C@H](C)[C@@H](CN(C)C(=O)NC2CCCCC2)O3)cc1	0	22*	-3	96	-5
Cc1nnc(NC(=O)CSc2ccc3nnc(-c4ccccn4)n3n2)s1	-5	1	1	103	40
Cc1ccnc(NC(=O)CNC(=O)c2ccco2)c1	0	0	45*	99	-3
C[C@@H]1CCCCO[C@H](CN(C)S(=O)(=O)c2ccc(F)cc2)[C@@H](C)CN([C@@H](C)CO)C(=O)c2cc(N(C)C)ccc2O1	/	/	-10	/	12
COc1ccc(CSc2nncn2N)cc1Br	-4	4	/	97	+
COc1ccc(C(=O)c2nccc3cc(OC)c(OC)cc23)cc1OC	26*	0	/	101	32
Cc1cccc(NC(=O)Cn2c(/C=C/c3ccccc3)nc3ccccc32)c1	-7	-1	31	96	48*
CCCn1nc2cc(C(=O)NCc3ccc(OC(F)(F)F)cc3)ccc2c1OCC	19*	-2	/	99	-6
C[C@H]1CN([C@@H](C)CO)C(=O)Cc2cc(NC(=O)CCC(F)(F)F)ccc2O[C@@H]1CN(C)C(=O)Nc1cccc2ccccc12	/	/	2	/	/
O=C(NCC(F)(F)F)[C@H]1[C@H](CO)[C@H]2Cn3c(cccc3=O)[C@H]2N1Cc1cccc(F)c1	/	/	10	/	12
CCN1C/C(=C/c2cccc([N+](=O)[O-])c2)C(=O)/C(=C/c2cccc([N+](=O)[O-])c2)C1	23	38*	-22	93	4
CC(=O)Nc1cccc2c1O[C@H](CN(C)C(=O)NC(C)C)[C@@H](C)CN(C)C2=O	/	/	4	/	/
Cc1ccc(C(=O)N/C(=C\c2cccs2)C(=O)NCCCn2ccnc2)cc1	3	-1	16	94	2
CCN(CC)S(=O)(=O)c1ccc(OC)c(NC(=O)c2cccs2)c1	25*	0	3	97	-6
COc1ccc2c3c([nH]c2c1)[C@@H](CO)N(C(C)=O)CC31CN(C(=O)Nc2ccccc2F)C1	/	/	3	/	/
CCC(=O)Nc1ccc2c(c1)C(=O)N(C)[C@H]1CC[C@H](CC(=O)NCCc3ccncc3)O[C@@H]1CO2	/	/	0	/	/
CCCC#Cc1cnc2c(c1)C(=O)N([C@@H](C)CO)C[C@@H](C)[C@H](CN(C)C(=O)c1cnccn1)O2	/	/	5	/	11
O=C(NCC1CCCO1)c1nn2c(C(F)(F)F)cc(-c3cc(Br)cs3)nc2c1Br (stereo not given)	35*	2	-1	95	-3
N#CCc1nn2c(-c3ccccc3)ccnc2c1C#N	-8	-1	46*	101	-2
Cc1ccc(C(=O)N/C(=C\c2cccs2)C(=O)NCCCn2ccnc2)cc1C	2	10	/	105	71*
O=C(O)C(c1ccccc1)N1C(=O)/C(=C/c2cccs2)SC1=S (stereo not given)	-10	-1	-13	103	65*
Cc1ccc(S(=O)(=O)Nc2cccc3ncccc23)cc1	-7	0	18	100	-8
CC(C)(C)NC(=O)c1cnn2c1NC(c1ccc(F)cc1)CC2C(F)(F)F (stereo not given)	0	-1	/	97	15

Assay outcomes from PubChem BioAssay.
